We go through 3 compounds from PubChem BioAssay (EPA / NIEHS).

What all share (details): mRNA level, 48 h; actives raise or lower the signal
Read-out in assay [1]: Cytochrome P450 2C19 (Homo sapiens) (UniProt P33261)
As to the kind of experiment: LTEA_HepaRG_CYP2C19: Life Technologies and Expression Analysis (LTEA) Assay for CYP2C19 using HepaRG (AID 2283482). A digest of the protocol: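 Transcript levels of CYP2C19 were quantified by qRT-PCR after HepaRG cells were treated for 48 hours with test chemicals up to 100 uM (eight half-log concentrations, 0.5% DMSO vehicle). Gain or loss of signal was fitted relative to DMSO.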

Read-out in a further assay: CYP2C8 (gene 1558)
As to the kind of experiment: LTEA_HepaRG_CYP2C8: Life Technologies and Expression Analysis (LTEA) Assay for CYP2C8 using HepaRG (AID 2283483). A digest of the protocol: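 HepaRG (human liver line), 48 h chemical exposure, 8-pt half-log series from 100 uM, 0.5% DMSO vehicle. Readout: CYP2C8 transcript by qRT-PCR, housekeeping-normalized. Bidirectional fit vs DMSO baseline.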

Read-out in the next assay: CYP2C9 (gene 1559)
The assay can be described thus: LTEA_HepaRG_CYP2C9: Life Technologies and Expression Analysis (LTEA) Assay for CYP2C9 using HepaRG (AID 2283484). An outline of the steps: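 HepaRG, 48 h dosing, 8-pt half-log series, top 100 uM, 0.5% DMSO vehicle. Read-out: CYP2C9 transcript by TaqMan qRT-PCR, housekeeping-normalized (ACTB/GAPDH/POLR2A). Gain or loss fitted vs DMSO baseline.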

Read-out in the next assay: CYP2E1 (gene 1571)
The assay can be described thus: LTEA_HepaRG_CYP2E1: Life Technologies and Expression Analysis (LTEA) Assay for CYP2E1 using HepaRG (AID 2283485). A digest of the protocol: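 Readout is qRT-PCR of CYP2E1 mRNA, normalized to three housekeeping genes and fitted bidirectionally against 0.5% DMSO. HepaRG cells were dosed 48 h at eight concentrations, highest 100 uM with half-log dilutions.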

Read-out in another assay: CYP4A11 (gene 1579)
As to the kind of experiment: LTEA_HepaRG_CYP4A11: Life Technologies and Expression Analysis (LTEA) Assay for CYP4A11 using HepaRG (AID 2283486). A digest of the protocol:
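HepaRG, 48 h chem exposure, 8 conc (100 uM top, half-log), 0.5% DMSO vehicle; qRT-PCR readout, housekeeping-gene normalized; bidirectional curve fit vs DMSO baseline.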

Read-out in assay [2]: Cytochrome P450 3A4 (Homo sapiens) (UniProt P08684)
As to the kind of experiment: LTEA_HepaRG_CYP3A4: Life Technologies and Expression Analysis (LTEA) Assay for CYP3A4 using HepaRG (AID 2283487). A digest of the protocol:
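Differentiated HepaRG cells, plated 48 h, then dosed 48 h in serum-free induction medium with 0.5% DMSO, 8 half-log concentrations up to 100 uM, duplicate. CYP3A4 mRNA by qRT-PCR, normalized to ACTB/GAPDH/POLR2A; bidirectional fit versus DMSO.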

Read-out in assay [3]: DNA damage-inducible transcript 3 (DDIT3), DDIT3 (gene 1649)
As to the kind of experiment: LTEA_HepaRG_DDIT3: Life Technologies and Expression Analysis (LTEA) Assay for DNA damage-inducible transcript 3 (DDIT3) using HepaRG (AID 2283488). A digest of the protocol:
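Cells are human HepaRG liver cells treated for 48 h with eight half-log concentrations up to 100 uM in 0.5% DMSO. Transcript levels come from qRT-PCR normalized to three housekeeping genes, with activity fitted in both directions relative to vehicle.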

Read-out in assay [4]: Pro-epidermal growth factor (Homo sapiens) (UniProt P01133)
The assay can be described thus: LTEA_HepaRG_EGF: Life Technologies and Expression Analysis (LTEA) Assay for Epidermal growth factor (EGF) using HepaRG (AID 2283489). A digest of the protocol: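 HepaRG, 48 h dosing, 100 uM top, half-log x8, 0.5% DMSO. Readout: TaqMan qRT-PCR (Fluidigm array), housekeeping-normalized. Gain or loss of signal fit vs DMSO.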

Read-out in assay [5]: Early growth response protein 1 (EGR1) transcription factor, EGR1 (gene 1958)
The assay can be described thus: LTEA_HepaRG_EGR1: Life Technologies and Expression Analysis (LTEA) Assay for Early growth response protein 1 (EGR1) transcription factor using HepaRG (AID 2283490). A digest of the protocol:
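HepaRG, 48 h exposure, 8-pt half-log series from 100 uM, 0.5% DMSO vehicle; EGR1 transcript by TaqMan qRT-PCR (Fluidigm array), housekeeping-normalized; bidirectional fit relative to DMSO baseline.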

Read-out in assay [6]: Cytochrome P450 3A7 (Homo sapiens) (UniProt P24462)
As to the kind of experiment: LTEA_HepaRG_CYP3A7: Life Technologies and Expression Analysis (LTEA) Assay for CYP3A7 using HepaRG (AID 2283492). An outline of the steps: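 Human HepaRG liver cells, 48 h post-plating, switched to serum-free induction medium and exposed in duplicate for 48 h. Dosing: 100 uM top, half-log dilutions, 8 points, 0.5% DMSO vehicle. Read-out: CYP3A7 mRNA, gain or loss fitted against DMSO baseline.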

Read-out in another assay: CYP3A5 (gene 1577)
The assay can be described thus: LTEA_HepaRG_CYP3A5: Life Technologies and Expression Analysis (LTEA) Assay for CYP3A5 using HepaRG (AID 2283493). An outline of the steps: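 Human HepaRG hepatic cells receive 48 h chemical treatment at eight concentrations (half-log steps from 100 uM) in 0.5% DMSO. Expression of CYP3A5 is quantified by Fluidigm qRT-PCR and normalized to three reference genes.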

Read-out in assay [7]: Fatty Acid-Binding Protein 1 (FABP1), FABP1 (gene 2168)
As to the kind of experiment: LTEA_HepaRG_FABP1: Life Technologies and Expression Analysis (LTEA) Assay for Fatty Acid-Binding Protein 1 (FABP1) using HepaRG (AID 2283494). A digest of the protocol: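 qRT-PCR readout of FABP1 transcript (normalized to three housekeeping genes) after 48 h chemical exposure of HepaRG cells; eight concentrations, half-log steps, max 100 uM, 0.5% DMSO vehicle; gain or loss fitted relative to DMSO baseline.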

Read-out in assay [8]: Cytochrome P450 4A22 (Homo sapiens) (UniProt Q5TCH4)
The assay can be described thus: LTEA_HepaRG_CYP4A22: Life Technologies and Expression Analysis (LTEA) Assay for Cytochrome P450 4A22 (CYP4A22) using HepaRG (AID 2283495). An outline of the steps:
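Readout is CYP4A22 transcript induction or loss, quantified by qRT-PCR and normalized to ACTB, GAPDH and POLR2A. Human HepaRG cells receive test chemicals for 48 h at eight half-log concentrations from 100 uM in 0.5% DMSO.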

Read-out in assay [9]: Cytochrome P450 7A1 (Homo sapiens) (UniProt P22680)
As to the kind of experiment: LTEA_HepaRG_CYP7A1: Life Technologies and Expression Analysis (LTEA) Assay for Cytochrome P450 7A1 (CYP7A1) using HepaRG (AID 2283496). A digest of the protocol:
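HepaRG, 48 h exposure, 8-pt half-log series from 100 uM, 0.5% DMSO vehicle, duplicates. Readout: TaqMan qRT-PCR mRNA vs three housekeeping genes; bidirectional curve fit against DMSO baseline.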

Read-out in assay [10]: Glutathione S-Transferase (GSTA2), GSTA2 (gene 2939)
As to the kind of experiment: LTEA_HepaRG_GSTA2: Life Technologies and Expression Analysis (LTEA) Assay for Glutathione S-Transferase (GSTA2) using HepaRG (AID 2283497). A digest of the protocol: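 qRT-PCR readout of GSTA2 transcript, normalized to three housekeeping genes, fitted bidirectionally against 0.5% DMSO baseline. Differentiated HepaRG cells received compound for 48 h at 8 concentrations (top 100 uM, half-log steps).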

Read-out in assay [11]: Glutamate-cysteine ligase catalytic (GCLC), GCLC (gene 2729)
As to the kind of experiment: LTEA_HepaRG_GCLC: Life Technologies and Expression Analysis (LTEA) Assay for Glutamate-cysteine ligase catalytic (GCLC) using HepaRG (AID 2283498). An outline of the steps: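 HepaRG, 48 h exposure, 8-pt half-log series from 100 uM, 0.5% DMSO vehicle; TaqMan qRT-PCR for GCLC mRNA, housekeeping-normalized; bidirectional curve fit vs DMSO baseline.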

Read-out in assay [12]: growth arrest and DNA damage 45 (GADD45G), GADD45G (gene 10912)
The assay can be described thus: LTEA_HepaRG_GADD45G: Life Technologies and Expression Analysis (LTEA) Assay for growth arrest and DNA damage 45 (GADD45G) using HepaRG (AID 2283499). An outline of the steps:
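Gain or loss of GADD45G mRNA, quantified by TaqMan qRT-PCR against three housekeeping genes, is fitted in both directions relative to 0.5% DMSO. Human HepaRG cultures receive test chemical for 48 h at up to 100 uM.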

Read-out in assay [13]: Glutamate-cysteine ligase regulatory (GCLM), GCLM (gene 2730)
As to the kind of experiment: LTEA_HepaRG_GCLM: Life Technologies and Expression Analysis (LTEA) Assay for Glutamate-cysteine ligase regulatory (GCLM) using HepaRG (AID 2283500). An outline of the steps:
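Endpoint is GCLM transcript level by qRT-PCR, normalized to three housekeeping genes, after 48 h chemical exposure of human HepaRG cells (0.5% DMSO vehicle, top 100 uM, half-log dilutions). Fitting was bidirectional relative to DMSO.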

Read-out in assay [14]: Glutathione S-transferase M3 (GSTM3), GSTM3 (gene 2947)
As to the kind of experiment: LTEA_HepaRG_GSTM3: Life Technologies and Expression Analysis (LTEA) Assay for Glutathione S-transferase M3 (GSTM3) using HepaRG (AID 2283501). A digest of the protocol:
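HepaRG, plated 48 h, then serum-free induction medium; test chemical 48 h, duplicate; 100 uM top, half-log x8, 0.5% DMSO. Read-out: GSTM3 mRNA (TaqMan qRT-PCR, Fluidigm array). Bidirectional fit vs DMSO.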

Read-out in assay [15]: Ezrin (EZR), EZR (gene 7430)
As to the kind of experiment: LTEA_HepaRG_EZR: Life Technologies and Expression Analysis (LTEA) Assay for Ezrin (EZR) using HepaRG (AID 2283491). A digest of the protocol: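 EZR transcript levels came from Fluidigm qRT-PCR and were normalized to three housekeeping genes after 48 h chemical exposure of HepaRG cells. Dosing used an 8-point half-log series with a 100 uM top concentration in 0.5% DMSO, tested in duplicate; both directions were fitted versus vehicle.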

Active and inactive are the calls of the source. How the source made its calls: active means hit-call score of the fitted dose curve at least 0.9, where 1 is the maximum; inactive means score below 0.9.

Cytochrome P450 3A7 (Homo sapiens), sequence (P24462 whole entry, looked up): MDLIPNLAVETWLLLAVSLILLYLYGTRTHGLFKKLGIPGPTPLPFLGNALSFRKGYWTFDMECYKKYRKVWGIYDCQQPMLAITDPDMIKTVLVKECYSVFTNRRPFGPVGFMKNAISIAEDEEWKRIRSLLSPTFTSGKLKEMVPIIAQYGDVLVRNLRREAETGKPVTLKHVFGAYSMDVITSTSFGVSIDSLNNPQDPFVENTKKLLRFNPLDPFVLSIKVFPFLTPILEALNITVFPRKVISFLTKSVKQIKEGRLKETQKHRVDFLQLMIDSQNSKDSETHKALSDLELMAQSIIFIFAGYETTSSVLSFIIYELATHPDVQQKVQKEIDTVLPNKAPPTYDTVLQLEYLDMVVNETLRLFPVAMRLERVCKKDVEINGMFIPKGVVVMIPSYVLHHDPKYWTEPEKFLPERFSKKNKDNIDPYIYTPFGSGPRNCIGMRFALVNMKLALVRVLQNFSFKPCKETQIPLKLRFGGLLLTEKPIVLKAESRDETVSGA
Cytochrome P450 3A4 (Homo sapiens), sequence (P08684 whole entry, looked up): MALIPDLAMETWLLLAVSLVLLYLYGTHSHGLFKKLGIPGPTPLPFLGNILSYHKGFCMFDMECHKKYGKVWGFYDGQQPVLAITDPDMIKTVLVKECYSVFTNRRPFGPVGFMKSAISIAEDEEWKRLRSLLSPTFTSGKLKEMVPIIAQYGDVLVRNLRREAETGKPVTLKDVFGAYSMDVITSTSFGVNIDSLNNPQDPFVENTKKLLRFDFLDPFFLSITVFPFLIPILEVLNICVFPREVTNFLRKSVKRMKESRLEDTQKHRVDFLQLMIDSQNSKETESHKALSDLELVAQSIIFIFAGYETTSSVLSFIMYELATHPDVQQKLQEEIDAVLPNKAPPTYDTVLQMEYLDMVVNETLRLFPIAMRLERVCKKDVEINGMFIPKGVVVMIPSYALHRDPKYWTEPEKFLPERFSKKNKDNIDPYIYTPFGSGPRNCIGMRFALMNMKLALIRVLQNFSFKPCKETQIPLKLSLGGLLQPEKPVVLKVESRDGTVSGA
Cytochrome P450 2C19 (Homo sapiens), sequence (P33261 whole entry, looked up): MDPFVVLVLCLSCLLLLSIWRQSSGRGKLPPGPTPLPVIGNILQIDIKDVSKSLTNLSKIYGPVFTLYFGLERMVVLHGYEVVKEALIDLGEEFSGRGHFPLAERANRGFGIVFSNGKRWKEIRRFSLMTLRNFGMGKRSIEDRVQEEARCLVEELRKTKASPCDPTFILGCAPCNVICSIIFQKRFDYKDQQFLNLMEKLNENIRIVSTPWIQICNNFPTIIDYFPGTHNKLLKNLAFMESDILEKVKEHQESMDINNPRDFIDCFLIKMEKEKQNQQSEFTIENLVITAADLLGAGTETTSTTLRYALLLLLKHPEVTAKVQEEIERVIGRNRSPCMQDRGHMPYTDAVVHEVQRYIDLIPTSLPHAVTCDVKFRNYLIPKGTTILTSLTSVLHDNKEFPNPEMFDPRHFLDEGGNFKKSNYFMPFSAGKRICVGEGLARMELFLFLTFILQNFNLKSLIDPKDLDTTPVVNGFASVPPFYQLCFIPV

In general, AC50 refers to the concentration at which the activity in the assay is half-maximal. For the compound `CON=C(C(=O)OC)c1ccccc1CON=C(C)c1cccc(C(F)(F)F)c1`, the outcome (in assay [1]; with CYP2C8 (gene 1558); in the assay with CYP2C9 (gene 1559); with CYP4A11 (gene 1579); in assay [3]; in assay [4]) was inactive. The result in [5], in assay [7], in assay [8], in [9], in [10] and in assay [11] was inactive. The outcome in assay [12], in assay [13] and in assay [14] was inactive. Also, the AC50 with CYP2E1 (gene 1571) is 25.4 µM (active); in assay [2], 13.1 µM (active); in assay [6], 19.5 µM (active); in the assay with CYP3A5 (gene 1577), 50 µM (active).
Turning to `CCc1cccc(C)c1N(C(=O)CCl)C(C)COC` (stereo not given), the AC50 was 16 µM (active) in [1]; 50 µM (active) with CYP2E1 (gene 1571); 11.3 µM (active) in assay [2]; 37.9 µM (active) in assay [7]; 18 µM (active) in [10]. For the same compound, the call (in the assay with CYP4A11 (gene 1579); in assay [3]; in [4]; in assay [5]; in [15]; in assay [6]) was inactive. Moreover, the compound was classed as inactive (with CYP3A5 (gene 1577); in assay [8]; in assay [9]; in assay [11]; in assay [12]; in assay [13]). Moreover, the compound was classed as inactive in assay [14].
For `COP(=O)(OC)OC(Br)C(Cl)(Cl)Br` (stereo not given), the compound was classed as inactive (with CYP2C8 (gene 1558); in the assay with CYP2C9 (gene 1559); with CYP2E1 (gene 1571); with CYP4A11 (gene 1579); in assay [2]; in assay [3]). Moreover, the compound was classed as inactive (in assay [4]; in assay [5]; in [15]; in assay [6]; with CYP3A5 (gene 1577); in assay [7]). For the same compound, the outcome in [8], in assay [9], in assay [11], in [12], in [13] and in assay [14] was inactive.
